Screening results from PubChem.
Cav32 inh: Cav3.2 calcium influx blockers – cell-based, Fluo-4 calcium fluorescence, FDSS, MLSMR library, primary screen | AID 449739, 2010 | B-score at 10 µM | Voltage-dependent T-type calcium channel subunit alpha-1H (Homo sapiens), O95180 | 4% of 100,000 active | Cav3.2-expressing cells; hits give low values;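 active = single-dose well whose peak fluorescence ratio is a statistical outlier from its plate by either plate-standardised score or position-corrected B-score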
CYP2C9 inhib: blockers of cytochrome P450 2C9 activity – biochemical, luminescence, ADME assay, primary screen | P11712 | CYP2C9 Supersomes, luciferin-H conversion | inhibition, % at 5 µM | 20% of 96,000 active | AID 777, 2007;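 active = blocking of liver enzyme CYP2C9 beyond about 50% at 5 µM, limit read from the data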
Target sequence (P11712 whole entry, looked up): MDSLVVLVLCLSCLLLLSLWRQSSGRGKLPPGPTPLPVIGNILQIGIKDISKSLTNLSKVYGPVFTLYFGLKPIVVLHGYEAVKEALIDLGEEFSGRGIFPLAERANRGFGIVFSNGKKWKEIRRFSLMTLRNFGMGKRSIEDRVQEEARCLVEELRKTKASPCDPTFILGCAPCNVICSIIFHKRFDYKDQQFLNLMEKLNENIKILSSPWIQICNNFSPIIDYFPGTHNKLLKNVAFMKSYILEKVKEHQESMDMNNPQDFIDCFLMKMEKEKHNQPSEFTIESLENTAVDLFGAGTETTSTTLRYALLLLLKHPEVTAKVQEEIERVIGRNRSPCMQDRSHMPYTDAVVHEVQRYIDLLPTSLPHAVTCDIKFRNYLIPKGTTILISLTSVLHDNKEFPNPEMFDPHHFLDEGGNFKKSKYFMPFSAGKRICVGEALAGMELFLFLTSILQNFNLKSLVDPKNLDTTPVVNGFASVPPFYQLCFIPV
CYP2C19 inh: blockers of cytochrome P450 2C19 activity – biochemical, luminescence, ADME assay, primary screen; P33261; CYP2C19 Supersomes, luciferin-H EGE luminescence, 30 min; inhibition, % at 5 µM; 21% of 96,000 active; AID 778, 2007;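 active = CYP2C19 inhibition above a set limit at 5 µM in the primary screen, cut at about 50% in these data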
CYP2C19 activ: human CYP2C19 activators, primary screen, biochemical, luminescence | activation factor at 5 µM | 96,000 tested, under 10 active | recombinant CYP2C19, luciferin-H EGE luminescence; hits give high values; 0 = fully inhibited enzyme, 1 = untreated enzyme | Cytochrome P450 2C19 (Homo sapiens), P33261;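 active = activation factor of at least 2 at 5 µM in the primary screen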
CYP2C9 act: human CYP2C9 activators, primary screen, biochemical, luminescence; recombinant CYP2C9, luciferin-H conversion; hits give high values; factor 1 = untreated enzyme, 0 = blocked; activation factor at 5 µM; 1.4% of 96,000 active; AID 1024, 2008;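 active = activation factor of 2 or more for CYP2C9 at a 5 µM dose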
Large screens that a line does not name were inactive. An excerpt weighted towards active compounds, which were near 27% of everything screened.

C=CCc1ccc(OCCOCCNCCCC)c(OC)c1	none
O=C(CCc1ccc(S(=O)(=O)NC2CCCCC2)cc1)Nc1ccccc1	none
CCOC(=O)C1=C(SCC(=O)Nc2ccccc2)NC(=O)C(C#N)C12CCCCC2 (stereo not drawn)	Cav32 inh -4.1, CYP2C9 inhib 85, CYP2C19 inh 93
Cc1oc2cc(O)ccc2c(=O)c1Oc1ccccc1	CYP2C9 act 2
O=C(NCc1ccco1)c1csc2c1CCCCC2	CYP2C9 act 4.2
CCN(CC)S(=O)(=O)c1ccc2c(c1)c(=O)c(C(=O)NCCCN(C)c1ccccc1)cn2C	CYP2C9 inhib 57
CNC(=S)N1N=C(c2ccc(C)cc2)CC1c1ccc(OC)cc1 (stereo not drawn)	Cav32 inh -4.08, CYP2C9 inhib 92.8, CYP2C19 inh 76.9
C=CCn1c(CCNC(=O)c2cccs2)nnc1SCC(=O)Nc1cccc(Cl)c1C	none
Cc1ccc(NC(=O)C(C)c2ccc(-c3ccccc3)c(F)c2)cc1 (stereo not drawn)	CYP2C9 inhib 95.8
COc1ccc(N(CC(=O)Nc2ccc3c(c2)OCCO3)S(=O)(=O)c2cccnc2)cc1	none
CCOC(=O)c1ccc(NS(=O)(=O)c2c(N)[nH]c(=O)[nH]c2=O)cc1	none (no result: CYP2C9 inhib, CYP2C19 inh, CYP2C19 activ, CYP2C9 act)
CC1=N/C(=C\c2ccc([N+](=O)[O-])cc2)C(=O)N1c1ccc(Br)c(C)c1	none
Cc1cc(C)n(-c2cc(N3CCN(C(=O)c4cccc(F)c4)CC3)ccc2[N+](=O)[O-])n1	none (no result: CYP2C9 inhib, CYP2C19 inh, CYP2C19 activ, CYP2C9 act)
COc1ccc(CCNC(=O)C23CN(Cc4ccccc4)CC2C(c2ccc([N+](=O)[O-])cc2)=NO3)cc1 (stereo not drawn)	CYP2C9 inhib 59.4, CYP2C19 inh 80.6
Cc1csc(=Nc2ccc(S(=O)(=O)N3CCOCC3)cc2)n1Cc1ccco1	CYP2C9 inhib 64
CCn1c(SCc2nc3ccccc3c(=O)[nH]2)nc2ccccc2c1=O	none (no result: CYP2C9 inhib, CYP2C19 inh, CYP2C19 activ, CYP2C9 act)
COc1ccc(-n2c(-c3ccccc3)nnc2-c2ccc(Cl)cc2)cc1	none
Cn1c(CNC(=O)c2ccc(F)cc2)nc2ccccc21	CYP2C19 inh 72
O=C(CCn1cccc1)Nc1ccccc1F	none
Cc1cc(C)nc(SCSc2nc(C)cc(C)n2)n1	none
Cc1ccnc(NS(=O)(=O)c2ccc(NC(=O)C34CC5CC(C)(CC(C)(C5)C3)C4)cc2)n1	CYP2C9 inhib 58
Oc1ccccc1CNCCCNCc1ccccc1O	none
CCS(=O)(=O)N1CCN(C(=O)C(c2ccccc2)c2ccccc2)CC1	none
Cc1ccc(NS(=O)(=O)c2cc(C(N)=O)ccc2C)cc1	CYP2C9 inhib 67, CYP2C19 inh 94
CCOc1ccc(OCC)c2sc(C)nc12	none
Cc1cccc(S(=O)(=O)c2c(N)n(/N=C/c3cccnc3)c3nc4ccccc4nc23)c1	none
C=CCN=C1SCC(=O)N1S(=O)(=O)c1ccccc1	none
CCN(CC)S(=O)(=O)c1cccc(NC(=O)Nc2cccc(C(F)(F)F)c2)c1	Cav32 inh -5.8
COc1ccc(CCNC(=O)CN2C(=O)C3(OCCCO3)c3ccccc32)cc1OC	CYP2C19 inh 59
COc1cc(S(=O)(=O)N2CCCCC2)ccc1NC(C)=O	none
Cn1c(COc2ccccc2)nnc1SCc1cc(=O)[nH]c2ccccc12	CYP2C9 inhib 77.1, CYP2C19 inh 71.9
Cc1cc(NS(=O)(=O)c2ccc(-c3ccccc3)cc2)no1	CYP2C9 inhib 87.9
CCC(=O)N1c2ccc(S(=O)(=O)CCC(=O)N3CCn4c3nc3ccccc34)cc2CC1C (stereo not drawn)	none
O=S(=O)(N/N=C\C=C\c1ccccc1)c1ccc(Cl)cc1	CYP2C9 inhib 96
O=C(CCC1CCCC1)Nc1ccc(OCC(=O)N2CCOCC2)cc1	none (no result: CYP2C9 inhib, CYP2C19 inh, CYP2C19 activ, CYP2C9 act)
COc1cc(/C=C2\C(=O)ON=C2c2ccccc2)cc(OC)c1OC	none
COc1ccccc1N1CCN(C(CNC(=O)c2ccc3c(c2)OCO3)c2cccnc2)CC1 (stereo not drawn)	none
O=C(Nc1ccccc1Cl)c1ccccc1Oc1ccc(C(F)(F)F)cc1[N+](=O)[O-]	CYP2C9 inhib 88, CYP2C19 inh 73 (no result: Cav32 inh)
O=C(Nc1nnc(C2CCCC2)s1)C1CCC1	CYP2C9 inhib 55.7
O=C(CSc1nc2ccccc2c(=O)[nH]1)Nc1ccc(S(=O)(=O)N2CCCC2)cc1	CYP2C9 inhib 96
O=C(COC(=O)c1ccc[nH]c1=O)NCC1CCCO1 (stereo not drawn)	none (no result: CYP2C9 inhib, CYP2C19 inh, CYP2C19 activ, CYP2C9 act)
CCC(C)(C)n1nnnc1CN(Cc1cc2cc(OC)c(OC)cc2[nH]c1=O)C1CCCC1	none
O=C(CCCCCn1c(=O)[nH]c2ccccc2c1=O)NCCCN1CCN(c2ccccc2F)CC1	none (no result: Cav32 inh)
Cc1ccc(C(=O)N(CC(=O)NC2CCCC2)Cc2cccs2)s1	CYP2C9 inhib 88, CYP2C19 inh 74
